Assay results reported in PubChem BioAssay AID1159580 (chemical genetic matrix, 2015).
Hit rate of the full screen: of about 5,500 compounds, about 2,000 (36%) were called active. Inconclusive results (about 18%) are left out. Rule as the data show it: active = normalized growth mostly below about 0.91 (no sharp cut-off); inconclusive = no clear call, values can overlap the other calls; inactive = mostly above about 0.92. The list shows a part of the results.

Test: chemical genetic growth profiling, strain panel (AID 1159580);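 also: tested at 20 µM; growth read once vehicle control cultures reached saturation at 30 °C; 1 = growth at the plate median or of vehicle wells; lower values mean less growth of the strain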
Conditions: S. cerevisiae deletion strains, growth OD
[1] = locus YCL061C, strain MRC1, hits give low values
[2] = locus YHR030C, strain SLT2, hits give low values
[3] = locus YDR150W, strain NUM1, hits give low values
[4] = locus YPL055C, strain LGE1, hits give low values
[5] = locus YPL241C, strain CIN2, hits give low values

Measured: normalized growth

OC[C@@H](O)C(O[C@@H]1O[C@H](CO)[C@H](O)[C@H](O)[C@H]1O)[C@H](O)[C@@H](O)CO (stereo not given in full)
inactive: locus YAL021C, strain ccr4, hits give low values 0.969 | locus YAL026C, strain drs2, hits give low values 0.99 | locus YAL030W, strain snc1, hits give low values 0.986 | locus YBL061C, strain skt5, hits give low values 0.993 | locus YBR009C, strain hhf1, hits give low values 0.991 | locus YBR023C, strain chs3, hits give low values 0.984 | locus YBR171W, strain sec66, hits give low values 0.98 | locus YBR279W, strain paf1, hits give low values 0.981 | locus YCL011C, strain gbp2, hits give low values 0.995 | locus YCL016C, strain dcc1, hits give low values 0.983 | [1] 0.994 | locus YCL069W, strain vba3, hits give low values 0.99 | locus YCR088W, strain abp1, hits give low values 0.98 | locus YDL005C, strain med2, hits give low values 0.979 | locus YDL040C, strain nat1, hits give low values 0.988 | locus YDR001C, strain nth1, hits give low values 0.99 | locus YDR069C, strain doa4, hits give low values 0.981 | locus YDR137W, strain rgp1, hits give low values 1 | locus YDR159W, strain sac3, hits give low values 0.982 | locus YDR195W, strain ref2 0.963 | locus YDR297W, strain sur2, hits give low values 0.987 | locus YDR334W, strain swr1, hits give low values 0.98 | locus YDR335W, strain msn5, hits give low values 0.987 | locus YDR392W, strain spt3, hits give low values 0.992 | locus YEL003W, strain gim4, hits give low values 1.01 | locus YEL037C, strain rad23, hits give low values 0.991 | locus YEL061C, strain CIN8 (second series), hits give low values 0.995 | locus YER015W, strain faa2, hits give low values 0.991 | locus YER016W, strain bim1, hits give low values 0.988 | locus YER111C, strain swi4, hits give low values 0.996 | locus YER155C, strain BEM2 (second series), hits give low values 0.976 | locus YFR010W, strain ubp6, hits give low values 0.975 | locus YGL167C, strain pmr1, hits give low values 0.986 | locus YGL173C, strain kem1, hits give low values 0.981 | locus YGL227W, strain vid30, hits give low values 0.99 | locus YGL240W, strain doc1, hits give low values 0.999 | locus YGL253W, strain hxk2, hits give low values 0.989 | locus YHR013C, strain ard1, hits give low values 0.989 | locus YHR027C, strain rpn1, hits give low values 1 | [2] 0.976 | locus YHR079C, strain IRE1, hits give low values 0.974 | locus YHR142W, strain chs7, hits give low values 0.983 | locus YJL092W, strain hpr5, hits give low values 0.989 | locus YJL095W, strain BCK1 (second series), hits give low values 0.98 | locus YJL095W, strain BCK1, hits give low values 1.03 | locus YJL115W, strain asf1, hits give low values 0.978 | locus YJL129C, strain trk1, hits give low values 0.985 | locus YJL154C, strain vps35, hits give low values 0.991 | locus YJL164C, strain tpk1, hits give low values 0.996 | locus YJL166W, strain qcr8, hits give low values 0.987 | locus YJL187C, strain SWE1, hits give low values 0.991 | locus YJR066W, strain TOR1, hits give low values 0.926 | locus YKL160W, strain elf1, hits give low values 0.991 | locus YKR026C, strain gcn3, hits give low values 0.985 | locus YKR091W, strain srl3, hits give low values 0.983 | locus YLL001W, strain dnm1, hits give low values 1 | locus YLL026W, hits give low values 0.989 | locus YLL041C, strain sdh2, hits give low values 0.992 | locus YLR027C, strain aat2, hits give low values 0.991 | locus YLR113W, strain HOG1, hits give low values 1.04 | locus YLR221C, strain rsa3, hits give low values 0.994 | locus YLR258W, strain gsy2, hits give low values 0.989 | locus YLR262C, strain YPT6 (second series), hits give low values 1 | locus YLR320W, strain mms22, hits give low values 0.98 | locus YLR342W, strain FKS1, hits give low values 0.987 | locus YLR357W, strain rsc2, hits give low values 0.959 | locus YLR370C, strain arc18, hits give low values 0.994 | locus YLR384C, strain iki3, hits give low values 0.983 | locus YML120C, strain ndi1, hits give low values 0.995 | locus YMR058W, strain fet3, hits give low values 0.99 | locus YMR125W, strain sto1, hits give low values 0.981 | locus YMR129W, hits give low values 0.995 | locus YMR205C, strain PFK2, hits give low values 0.994 | locus YMR231W, strain pep5, hits give low values 0.967 | locus YNL071W, strain lat1, hits give low values 0.985 | locus YNL183C, strain NPR1, hits give low values 0.934 | locus YNL209W, strain ssb2, hits give low values 1.01 | locus YNL248C, strain rpa49, hits give low values 0.991 | locus YNL322C, strain KRE1 (second series), hits give low values 0.986 | locus YNR049C, strain mso1, hits give low values 0.981 | locus YOR001W, strain rrp6, hits give low values 0.989 | locus YOR070C, strain gyp1, hits give low values 0.996 | locus YOR080W, strain dia2, hits give low values 0.981 | locus YOR083W, strain WHI5, hits give low values 0.986 | locus YOR106W, strain vam3, hits give low values 0.988 | locus YOR231W, strain MKK1, hits give low values 0.976 | locus YOR265W, strain rbl2, hits give low values 1 | locus YOR270C, strain vph1, hits give low values 1.01 | locus YOR290C, strain snf2, hits give low values 0.998 | locus YPL051W, strain arl3, hits give low values 1.01 | locus YPL078C, strain atp4, hits give low values 0.997 | locus YPL106C, strain sse1, hits give low values 0.969 | locus YPL240C, strain hsp82, hits give low values 0.988 | locus YPL256C, strain CLN2, hits give low values 0.986

O=C(O)CCC/C=C\C[C@@H]1[C@@H](/C=C/[C@H](O)C2Cc3ccccc3C2)[C@@H](F)C[C@@H]1O
inactive: locus YAL040C, strain CLN3, hits give low values 0.995 | locus YCL061C, strain MRC1 (second series), hits give low values 0.998 | [3] 1.01 | locus YDR363W, strain ESC2, hits give low values 0.993 | locus YER002W, strain NOP16, hits give low values 0.988 | locus YNL175C, strain NOP13, hits give low values 0.982 | locus YNL197C, strain WHI3, hits give low values 0.989 | locus YNL224C, strain SQS1, hits give low values 0.969 | locus YOR083W, strain WHI5 (second series), hits give low values 1.02 | [4] 0.99 | [5] 0.996

Cc1cc(N=CNO)c2ccccc2n1
inactive: locus YAL013W, strain DEP1, hits give low values 1 | locus YBR229C, strain ROT2, hits give low values 0.994 | [1] 0.976 | locus YDL101C, strain DUN1, hits give low values 0.966 | locus YDL134C, strain PPH21, hits give low values 0.997 | [3] 0.938 | locus YEL061C, strain CIN8, hits give low values 0.999 | locus YGR078C, strain PAC10, hits give low values 0.981 | locus YGR229C, strain SMI1, hits give low values 1.01 | [2] 0.869 | locus YHR087W, strain rtc3, hits give low values 1.04 | locus YJR043C, strain POL32, hits give low values 0.959 | locus YJR075W, strain HOC1, hits give low values 1 | locus YKL190W, strain CNB1, hits give low values 0.997 | locus YLR039C, strain RIC1, hits give low values 0.959 | locus YLR058C, strain SHM2 (second series), hits give low values 0.989 | locus YLR085C, strain ARP6, hits give low values 0.932 | locus YLR262C, strain YPT6, hits give low values 0.988 | locus YML094W, strain GIM5, hits give low values 1.01 | locus YMR219W, strain ESC1, hits give low values 1 | locus YMR263W, strain SAP30, hits give low values 0.994 | locus YMR307W, strain GAS1, hits give low values 1.19 | locus YNL128W, strain TEP1, hits give low values 0.966 | locus YNL153C, strain GIM3, hits give low values 0.987 | locus YNL298W, strain CLA4 (second series), hits give low values 0.919 | locus YNL322C, strain KRE1, hits give low values 0.962 | locus YNR030W, strain Alg12, hits give low values 0.982 | [4] 1.04 | [5] 0.966 | locus YPR135W, strain CTF4, hits give low values 0.955
